Values joined by “and” are separate entries in the source; they are usually repeats but may differ in a detail not shown here. Equal values may be shown once. Records with an inconclusive call do not appear. Active and inactive are the calls of the source. Calls come from the whole dose curve; as a rule, active = well fitted curve in the direction sought with a large enough effect; inconclusive = small, poorly fitted or top-dose-only effect, or another doubt; inactive = no such curve, though single readings can be large; an effect the other way counts as inactive or inconclusive.

Assay [1] addresses Cellular tumor antigen p53 (Homo sapiens) (UniProt P04637). The experiment in a line: Primary qHTS for small molecule compounds that upregulate eGFP-tagged delta133p53alpha (in N-terminal) cells. (AID 2060322).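 For activation: series mostly up to about 56 µM; 0% = DMSO vehicle and 100% = reference activator.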 Note: nearly all actives have a fitted effect of over 75% in size. Note: potency is the fitted concentration of half-maximal effect. The settings on record: NCI-H358 eGFP-delta133p53alpha fluorescence, 24 h; activation: hits give high values. The method, boiled down: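 NCI-H358 cells pre-induced 24 h with 10 ng/ml doxycycline to express N-terminal eGFP-delta133p53alpha, then dosed 24 h at 37C without doxycycline; fixed, Hoechst-stained, GFP intensity by laser scanning cytometry, normalized to DMSO (0%) and 57.5 uM 5-azacytidine (100%).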

In assay [2] the target is Aldehyde dehydrogenase, mitochondrial (Homo sapiens) (UniProt P05091). The experiment in a line: qHTS for Inhibitors of the Aldehyde Dehydrogenase Family (ALDH2) Primary screen (AID 2061308).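 Note: plate controls were vehicle for no effect and reference inhibitor for full effect; nearly all actives have a fitted effect of over 55% in size.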 For orientation: Quantitative high-throughput screening tests each substance at several concentrations.
Assay [3] concerns the target Retinaldehyde dehydrogenase 3 (Homo sapiens) (UniProt P47895). The experiment in a line: qHTS for Inhibitors of the Aldehyde Dehydrogenase Family (ALDH1A3) Validation screen (AID 2061312). Note: % is set by controls: 0 for no effect and ±100 for the full control effect; nearly all actives have a fitted effect of over 45% in size.
For assay [4] the target is unchanged. The experiment in a line: qHTS for Inhibitors of the Aldehyde Dehydrogenase Family (ALDH1A3) Primary screen (AID 2061315).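 Note: plate controls were DMSO vehicle for no effect and reference inhibitor for full effect.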
Assay [5] is described as follows: BET inhibitor-based combinations targeting novel dependencies in MECOM-rearranged (r) AML: SET-2 cell line (AID 2202231).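 Note: plate controls were DMSO treated cells for no effect and wells without cells for full effect; nearly all actives have a fitted effect of over 35% in size.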 The conditions noted are these: SET-2 AML cells viability, CellTiter-Glo luminescence, 48 h; viability: hits give low values, series mostly up to about 46 µM. A digest of the protocol: (§1)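 Here, 11-point titrations of each agent were applied to 500 seeded cells and incubated 48 hr; CellTiter-Glo signal, scaled against DMSO and empty wells, was integrated as AUC, then Z-scored within the individual line.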

Assay [6] can be described thus: BET inhibitor-based combinations targeting novel dependencies in MECOM-rearranged (r) AML: HNT-34 cell line (AID 2202234). Note: nearly all actives have a fitted effect of over 35% in size. Note: potency is the fitted concentration of half-maximal effect. The method, boiled down: (§2)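 Normalized to DMSO and empty-well controls, the luminescence data from CellTiter-Glo after 48 hr drug exposure were fitted across 11 concentrations. Reported metrics are area under the dose-response curve and its Z-transformed form.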

Assay [7] can be described thus: BET inhibitor-based combinations targeting novel dependencies in MECOM-rearranged (r) AML: AML-191 cell line (AID 2202236; note: nearly all actives have a fitted effect of over 35% in size; note: potency is the fitted concentration of half-maximal effect). A digest of the protocol: as §1
The nature of assay [8]: BET inhibitor-based combinations targeting novel dependencies in MECOM-rearranged (r) AML: AML-194 cell line (AID 2202237; note: nearly all actives have a fitted effect of over 40% in size; note: potency is the fitted concentration of half-maximal effect). A digest of the protocol: as §1
Assay [9] can be described thus: BET inhibitor-based combinations targeting novel dependencies in MECOM-rearranged (r) AML: OCI-AML3 cell line (AID 2202232). Note: nearly all actives have a fitted effect of over 35% in size. Note: potency is the fitted concentration of half-maximal effect. The conditions noted are these: Potency: OCI-AML3 viability. A digest of the protocol:
as §1

The nature of assay [10]: BET inhibitor-based combinations targeting novel dependencies in MECOM-rearranged (r) AML: MV-4-11 cell line (AID 2202233). Note: nearly all actives have a fitted effect of over 45% in size. Note: potency is the fitted concentration of half-maximal effect. The method, boiled down:
as §2

A short description of assay [11]: BET inhibitor-based combinations targeting novel dependencies in MECOM-rearranged (r) AML: UCSD-AML1 cell line (AID 2202235). Note: nearly all actives have a fitted effect of over 40% in size. Note: potency is the fitted concentration of half-maximal effect. The method, boiled down: as §2

Cellular tumor antigen p53 (Homo sapiens), sequence (P04637 whole entry, looked up): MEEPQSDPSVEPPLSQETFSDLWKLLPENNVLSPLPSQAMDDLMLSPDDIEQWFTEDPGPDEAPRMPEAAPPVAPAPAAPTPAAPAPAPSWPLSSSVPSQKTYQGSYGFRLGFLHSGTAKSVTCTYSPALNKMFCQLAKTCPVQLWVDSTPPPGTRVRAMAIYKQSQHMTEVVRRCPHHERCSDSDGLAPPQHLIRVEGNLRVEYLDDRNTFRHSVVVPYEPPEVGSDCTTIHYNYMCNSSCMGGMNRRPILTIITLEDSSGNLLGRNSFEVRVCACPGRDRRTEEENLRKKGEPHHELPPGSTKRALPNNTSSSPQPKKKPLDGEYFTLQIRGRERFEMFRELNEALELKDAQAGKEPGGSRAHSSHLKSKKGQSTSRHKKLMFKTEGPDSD

The term viability denotes a read-out of living cells in per cent, often relative to untreated cells. Turning to `Cc1cc(Nc2ncnc3ccc(-c4ccc(CNCCS(C)(=O)=O)o4)cc23)ccc1Oc1ccn2ncnc2c1`, the activation in [1] was 23.7% (inactive) and 4.3% (inactive). Moreover, the Potency entry in assay [2], in [3], in [4], in [6], in assay [7] and in assay [8] was “inactive” in each case. In addition, the viability in [5] is 75.4% (inactive).

As to `Cn1cc(-c2cnn3c(N)c(Br)c([C@@H]4CCCNC4)nc23)cn1`, the activation in assay [1] is 3.82% (inactive). Moreover, the Potency entry in assay [2], in [3] and in assay [4] was “inactive” in each case. For the same compound, the Potency in assay [9] was 13.2 µM (active); in [10] it was 0.468 µM (active).

With `C=C1[C@H](CO)[C@@H](O)C[C@@H]1n1cnc2c(=O)[nH]c(N)nc21`, in assay [1], the activation was -3.34% (inactive). Also, the Potency entry in [2], in assay [3], in assay [4], in [6] and in [8] was “inactive” each time. Besides, in assay [5], the viability is 117% (inactive). Besides, the Potency in assay [7] is 18.6 µM (active).

`OCCn1cc(-c2cnc3nnn(Cc4ccc5ncccc5c4)c3n2)cn1`: in [1], the activation is -13.3% (inactive) and 3.34% (inactive). Besides, the Potency result in assay [2], in assay [3], in [4], in assay [11] and in assay [8] was “inactive” throughout. Moreover, the viability in [5] was 101% (inactive).

As to `COc1ccc2c(Oc3ccc(NC(=O)c4c(C)n(CC(C)(C)O)n(-c5ccccc5)c4=O)nc3)ccnc2c1`, in [1], the activation was 16.6% (inactive) and 11.9% (inactive). Besides, the Potency entry in [2], in [3] and in assay [4] was “inactive” throughout. For the same compound, the values for the Potency in assay [10] and in [6] were 0.372 µM (active) and 3.32 µM (active), respectively.

Take `CCCCNc1ncc2c(-c3ccc(CN4CCN(C)CC4)cc3)cn(C3CCC(O)CC3)c2n1` (stereo unspecified): the Potency is 21.3 µM (active) in assay [1]; 6.61 µM (active) and 4.68 µM (active) in [9]; 59 nM (active) and 93.4 nM (active) in assay [10]; 1.05 µM (active) and 1.18 µM (active) in assay [6]; 4.17 µM (active) and 3.32 µM (active) in [11]; 833 nM (active) and 1.18 µM (active) in [7]. For the same compound, in [8], the Potency was 742 nM (active) and 1.05 µM (active). Moreover, the Potency result in assay [2], in assay [3] and in assay [4] was “inactive” in each case.

For `COc1cc(OC)c2c(=O)[nH]c(-c3cc(C)c(OCCO)c(C)c3)nc2c1`, in assay [1], the activation was -0.477% (inactive). The Potency entry in [2], in [3] and in [4] was “inactive” throughout. Further, the Potency was 16.6 µM (active) in [10], 16.6 µM (active) in assay [7] and 20.9 µM (active) in assay [8].

Consider `CCNC(=O)c1noc(-c2cc(C(C)C)c(O)cc2O)c1-c1ccc(CN2CCOCC2)cc1`, for which, in assay [1], the activation was -2.59% (inactive) and -6.68% (inactive). Further, the Potency entry in assay [2], in [3] and in assay [4] was “inactive” each time. Also, the Potency in assay [11] was 16.6 nM (active).

Take `CC(C)C(=O)Nc1ncc(-c2cc(C(F)F)nn2-c2c(Cl)cccc2Cl)s1`: the activation in assay [1] is 35.2% (inactive) and 29.6% (inactive). The Potency entry in assay [2], in assay [3] and in [4] was “inactive” in each case. Moreover, the Potency in [9] is 23.5 µM (active); in assay [10], 20.9 µM (active); in [6] it was 16.6 µM (active); in assay [7], 20.9 µM (active).

Turning to `CC(C)c1cc(-c2n[nH]c(=O)n2-c2ccc3c(ccn3C)c2)c(O)cc1O`, in assay [1], the activation is -0.957% (inactive) and -3.82% (inactive). The Potency result in assay [2], in assay [3] and in [4] was “inactive” throughout. The Potency was 0.0235 µM (active) in assay [10] and 46.8 nM (active) in assay [11].

`CC(C)n1cnc2c(NCCc3ccc(O)cc3)nc(-c3csc4ccccc34)nc21`: in [1], the activation was 28% (inactive) and 17.7% (inactive). In addition, the Potency result in [2], in assay [3] and in [4] was “inactive” throughout. For the same compound, the Potency in assay [9] and in assay [7] was 20.9 µM (active) in each case.

In the case of `Cc1c(F)cc(C(=O)NC2CC2)cc1-c1ccc(C(=O)NCC(C)(C)C)cn1`, the activation in [1] was 2.86% (inactive). Moreover, the Potency result in assay [2], in assay [3], in assay [4], in [9], in assay [10] and in assay [6] was “inactive” in each case. Also, the Potency result in assay [11], in assay [7] and in [8] was “inactive” throughout.

Regarding `O=C(Nc1cccc(C(F)(F)F)c1)Nc1cc(S(=O)(=O)NC2CC2)ccc1-c1ccsc1`, the activation in assay [1] was 29.6% (inactive) and 2.39% (inactive). Moreover, the Potency result in [2], in assay [3] and in [4] was “inactive” each time. Also, in [10], the Potency is 26.3 µM (active).

For the compound `CCCc1cc(C)[nH]c(=O)c1CNC(=O)c1cc(-c2ccnc(N3CCN(C)CC3)c2)cc2c1cnn2C(C)C`, the activation in [1] is -12.3% (inactive). Moreover, the Potency result in assay [2], in [3] and in [4] was “inactive” each time. Also, in assay [10], the Potency is 23.5 µM (active).

For `Cc1ccc(Nc2cc(-c3cccc(N4C(=O)c5ccccc5C4=O)c3)ncn2)cc1NS(C)(=O)=O`, the activation in [1] was 19.8% (inactive) and 20% (inactive). Also, the Potency result in [2], in assay [3] and in [4] was “inactive” each time. Besides, in [10], the Potency was 10.5 µM (active).

Take `O=C(Nc1cccc(Br)c1)c1cccc(S(=O)(=O)N2CCCCCC2)c1`: the activation in [1] was 41.1% (inactive) and -27.9% (inactive). Moreover, the Potency result in [2], in assay [3] and in assay [4] was “inactive” throughout. The Potency in [10] is 16.6 µM (active).

Consider `Cc1nc(Nc2ncc(C(=O)Nc3c(C)cccc3Cl)s2)cc(N2CCN(CCO)CC2)n1`, for which the Potency in assay [1] was 9.53 µM (active); in [9] it was 13.2 µM (active); in assay [10], 13.2 µM (active); in assay [11] it was 7420 nM (active); in [7], 14.8 µM (active); in assay [8] it was 11.8 µM (active). Also, the Potency result in [2], in assay [3] and in assay [4] was “inactive” throughout.
